# Experimental data from PubChem BioAssay (EPA / NIEHS).
# Records with an inconclusive call do not appear. Active and inactive are the calls of the source. Rule for the calls, unless noted: active = hit-call score of the fitted dose curve at least 0.9, where 1 is the maximum; inactive = score below 0.9.
# Experiments:
# [1] = CCTE_Shafer_MEA_acute_cross_correlation_area: CCTE's Neural Acute Assay for Area of Cross Correlation, Shafer Lab (AID 2284024);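 note: area under pooled inter-electrode spike cross-correlation near zero lag as percent change from own baseline; curves fitted for loss of cross-correlation area so actives lower synchrony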;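 for outcome: rat primary cortical neuron networks on 48-well MEA at DIV 13 or 15 with 40 min exposure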
# How it was run: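 Plates equilibrated 20 min at 37 C, then 40 min baseline was recorded, compound was added (0.03-40 uM), and a further 40 min was recorded. Wells needed ≥10 active electrodes (≥5 spikes/min) on exposure day.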
# [2] = CCTE_Shafer_MEA_acute_cross_correlation_HWHM: CCTE's Neural Acute Assay for Cross Correlation at Half Width at Half Maximum, Shafer Lab (AID 2284026);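 note: percent change per well from pre-dose baseline in spike cross-correlogram half width; hits are a decrease in cross-correlogram half width relative to DMSO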;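 for outcome: spontaneous network firing of rat primary cortical neurons on multiwell microelectrode arrays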
# How it was run: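 Rat cortical neuron cultures on microelectrode arrays were equilibrated 20 min at 37 C, recorded 40 min at baseline, then 40 min after compound addition (0.03-40 uM, ≥3 wells). Spikes were detected at 8x rms noise after 300-5000 Hz band-pass filtering.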
# [3] = CCTE_Shafer_MEA_acute_synchrony_index: CCTE's Neural Acute Assay for Synchrony, Shafer Lab (AID 2284027);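 note: network synchrony index of spontaneous spiking in primary rat cortical neurons on MEAs; fitted for loss of signal so actives lower synchrony relative to DMSO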
# How it was run: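 The synchrony index is taken as percent change per well between a 40 min baseline and a 40 min recording with compound (0.03–40 uM), at 37C. Rat cortical cultures on multiwell MEAs at DIV 13 or 15, spike threshold 8× rms noise.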
# [4] = CCTE_Shafer_MEA_dev_firing_rate_mean: CCTE's Neural Network Formation Assay for Mean Firing Rate, Shafer Lab (AID 2284031);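 for AC50: curve fitted for loss of firing so AC50 reflects decreased mean firing rate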
# How it was run: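 Spike frequency (spikes/recording length, averaged over active electrodes) was recorded on days 5, 7, 9 and 12 and collapsed to AUC; rat cortical cultures received compound continuously over 12 days of network development.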
# [5] = CCTE_Shafer_MEA_dev_per_burst_spike_percent: CCTE's Neural Network Formation Assay for Percent of Spikes in a Burst, Shafer Lab (AID 2284032);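 for AC50: fitted as a decrease in burst spike percentage below DMSO baseline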
# How it was run: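 Value is trapezoidal AUC over recordings on days 5, 7, 9 and 12 of the well-mean fraction of spikes falling in single-electrode bursts; rat cortical cultures exposed continuously from plating, treatment renewed DIV 5 and 9, fitted downward against DMSO.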
# [6] = CCTE_Shafer_MEA_dev_active_electrodes_number: CCTE's Neural Network Formation Assay for Number of Active Electrodes, Shafer Lab (AID 2284040; active = hit-call score of the fitted dose curve at least 0.9, where 1 is the maximum;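 for AC50: potency for loss of active electrodes versus DMSO so lower counts are hits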)
# How it was run: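 Counts electrodes per well firing at least 5 spikes/min, recorded on days 5, 7, 9 and 12 in rat cortical cultures dosed continuously from plating (treatment refreshed DIV 5, 9). Value is the area under the curve over recordings, fitted downward relative to DMSO.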
# [7] = biological target: Estrogen receptor (Homo sapiens) (UniProt P03372); assay: CCTE_Deisenroth_AIME_384WELL_LUC_Active: CCTE's 384-well Estrogen Receptor Transactivation Assay with AIME metabolic competence (ERTA luciferase; metabolism positive), Deisenroth Lab (AID 2284030; active = hit-call score of the fitted dose curve at least 0.9, where 1 is the maximum)
# Sequence of Estrogen receptor (Homo sapiens) (P03372 whole entry, looked up): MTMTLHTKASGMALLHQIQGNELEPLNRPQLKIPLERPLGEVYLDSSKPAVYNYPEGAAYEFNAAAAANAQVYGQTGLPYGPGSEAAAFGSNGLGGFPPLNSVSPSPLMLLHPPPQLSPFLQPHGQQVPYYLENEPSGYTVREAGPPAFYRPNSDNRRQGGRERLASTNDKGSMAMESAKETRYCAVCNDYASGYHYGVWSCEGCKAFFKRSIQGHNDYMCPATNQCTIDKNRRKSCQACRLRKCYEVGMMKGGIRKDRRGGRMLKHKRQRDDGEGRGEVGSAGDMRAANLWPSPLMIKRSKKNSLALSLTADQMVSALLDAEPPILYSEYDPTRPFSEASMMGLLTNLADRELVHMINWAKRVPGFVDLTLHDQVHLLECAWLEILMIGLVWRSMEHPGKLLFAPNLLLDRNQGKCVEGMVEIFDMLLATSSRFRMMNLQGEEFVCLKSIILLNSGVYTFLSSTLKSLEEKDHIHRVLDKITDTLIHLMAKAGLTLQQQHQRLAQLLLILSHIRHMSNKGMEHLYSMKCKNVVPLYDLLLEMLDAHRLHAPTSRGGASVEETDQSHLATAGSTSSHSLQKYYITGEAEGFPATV
# How it was run: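 AIME metabolism-positive mode: chemicals 0.002 - 200 uM, 2 h with alginate-bound PB/BNF-induced rat S9 → medium to VM7Luc4E2 ERTA, 24 h → luciferase. Positive fit vs 17beta-estradiol; n=4 typical.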
# [8] = CCTE_Deisenroth_AIME_384WELL_CTox_Active: Cytotoxicity Assessment (CTOX) in CCTE's 384-well Estrogen Receptor Transactivation Assay with AIME metabolic competence (metabolism positive), Deisenroth Lab (AID 2284037; active = hit-call score of the fitted dose curve at least 0.9, where 1 is the maximum;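 note: chemicals first conditioned 2 h by alginate-bound induced rat liver S9 before cells; activity means signal loss indicating cell death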)
# How it was run: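 Cytotoxicity in VM7Luc4E2 breast cells, 24 hour, measured as protease-substrate fluorescence loss, after 2-hour metabolic conditioning with induced rat hepatic S9 in alginate microspheres. Concentrations 0.002 - 200 uM, 10 points, bidirectional fitting.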
# [9] = biological target: Estrogen receptor (Homo sapiens) (UniProt P03372); assay: CCTE_Deisenroth_AIME_384WELL_LUC_Inactive: CCTE's 384-well Estrogen Receptor Transactivation Assay without AIME metabolic competence (ERTA luciferase; metabolism negative), Deisenroth Lab (AID 2284038; active = hit-call score of the fitted dose curve at least 0.9, where 1 is the maximum;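 note: VM7Luc4E2 breast cells given medium preincubated 2 h with S9-free microspheres; hits raise estrogen receptor luciferase signal so potencies reflect agonists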)
# Description: CCTE_Deisenroth_AIME_384WELL (AIME metabolism assay) is a cell-based, single-readout assay that uses VM7Luc4E2, a human mammary gland/breast cell line, with measurements taken at 24 hour after chemical dosing in a 384-well plate.CCTE_Deisenroth_AIME_384WELL_LUC_Inactive is one of four assay components measured or calculated from the CCTE_Deisenroth_AIME_384WELL assay. It is designed to make measurements of luciferase induction, a form of inducible reporter, as detected with bioluminescence signals by luciferase-coupled ATP quantitation technology.CCTE_Deisenroth_AIME_384WELL_LUC_Inactive is a component of the CCTE_Deisenroth_AIME_384WELL assay that measures the effect of retroftting the VM7Luc ERTA assay with the Alginate Immobolization of Metabolic Enzymes (AIME) metabolism method. AIME is optimized to impart phase I hepatic metabolism using phenobarbital/beta-naphthoflavone induced hepatic S9 from male Sprague Dawley rats. Parent chemicals are incubated for 2 hours in the AIME assay prior to transfer to the VM7Luc ERTA assay plate. […] This endpoint evaluates reporter induction in metabolism negative mode. Using a type of inducible reporter in VM7Luc cells, gain-of-signal activity can be used to understand changes in the reporter gene as they relate to xenobiotic metabolism and the gene ESR1. This assay endpoint, CCTE_Deisenroth_AIME_384WELL_LUC_Inactive, was analyzed in the positive analysis fitting direction relative to 17beta-estradiol as the positive control in the ERTA assay. To generalize the intended target to other relatable targets, this assay endpoint is annotated to the nuclear receptor intended target family, where the subfamily is steroidal.
# The AIME procedure consists of a preparative "pre-stamping" step using a barium chloride/poly-L-lysine (PLL) solution followed by "stamping" the lid in alginate-hepatic S9 (metabolism positive) or alginate-water (metabolism negative) to form microspheres. Once stamping is completed, the AIME lids are placed in duplicate microplates (metabolism positive or negative) containing chemical solutions and incubated for two hours to facilitate metabolic reactions. The conditioned medium, containing parent chemical or metabolites, is then transferred to the cell-based VM7Luc Estrogen Receptor Transactivation Assay (ERTA) for 24 hours. A typical experimental design tests a 10-point concentration series (0.002 - 200 uM) for 8 compounds (96-well format)1 or 32 compounds (384-well format)2 in single technical replicate. AIME assay controls include trans-stilbene (bioactivated control) and ethylparaben (bioinactivated control). ERTA assay plate controls include 17-beta estradiol (positive control) and DMSO (solvent control). Experiments typically comprise a minimum of four experimental replicates (n=4).
# [10] = CCTE_Deisenroth_AIME_384WELL_CTox_Inactive: Cytotoxicity Assessment (CTOX) in CCTE's 384-well Estrogen Receptor Transactivation Assay without AIME metabolic competence (metabolism negative), Deisenroth Lab (AID 2284039; active = hit-call score of the fitted dose curve at least 0.9, where 1 is the maximum;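 note: cell viability via live-cell protease substrate cleaved to fluorescent probe; cells exposed 24 h to medium preincubated 2 h with alginate-water beads without S9; loss of fluorescence signal means loss of viability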)
# How it was run: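 Fluorescence from a live-cell protease substrate, read after 24 h in VM7Luc4E2 cells, indicated viability. Test medium came from a 2 h AIME step without hepatic S9 (alginate-water microspheres); concentrations spanned 0.002 - 200 uM, single technical replicate per run.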
smiles,measurement,setting,value
Clc1cccc(Cl)c1Cl,outcome,[1],inactive
same,outcome,[2],inactive
same,outcome,[3],inactive
Cc1cc(C(F)(C(F)(F)F)C(F)(F)F)ccc1NC(=O)c1cccc(I)c1C(=O)NC(C)(C)CS(C)(=O)=O,outcome,[1],inactive
same,AC50,[2],4.61 µM (active)
same,AC50,[3],5.74 µM (active)
same,outcome,[4],inactive
same,AC50,[5],5.5 µM (active)
same,AC50,[6],11.3 µM (active)
CC(C)[C@@H](Nc1ccc(C(F)(F)F)cc1Cl)C(=O)OC(C#N)c1cccc(Oc2ccccc2)c1 (some centres undefined),AC50,[1],534 nM (active)
same,outcome,[2],inactive
same,AC50,[3],0.403 µM (active)
same,outcome,[4],inactive
same,outcome,[5],inactive
same,AC50,[6],14.5 µM (active)
Cc1cc(Cl)ccc1OC(C)C(=O)O (centres undefined),outcome,[7],inactive
same,outcome,[8],inactive
same,outcome,[9],inactive
O=C(Cc1ccccc1)OCCc1ccccc1,outcome,[1],inactive
same,outcome,[2],inactive
same,outcome,[3],inactive
COc1ccc(N)cc1,outcome,[8],inactive
N#CS,outcome,[8],inactive
same,outcome,[10],inactive
COc1ccccc1N,outcome,[10],inactive
CC(=O)C(F)(F)C(F)(F)F,outcome,[4],inactive
same,outcome,[5],inactive
CC(C)O.CC(C)O.OCCN(CCO)CCO.OCCN(CCO)CCO.[Ti],outcome,[8],inactive
same,outcome,[10],inactive
O=C(CBr)c1ccc(O)cc1,outcome,[8],inactive
OC(Cc1ccccc1Cl)(Cn1[nH]cnc1=S)C1(Cl)CC1 (centres undefined),AC50,[4],20.8 µM (active)
same,AC50,[5],50 µM (active)
same,AC50,[6],37.1 µM (active)
NC(=O)c1ccc(N)nc1,AC50,[4],9.03 µM (active)
same,AC50,[5],5.88 µM (active)
same,AC50,[6],6.3 µM (active)
C=CC(F)(C(F)(F)F)C(F)(F)C(F)(F)F (centres undefined),outcome,[4],inactive
same,outcome,[5],inactive
CCC[CH2][Sn]([Cl])([Cl])[CH2]CCC,AC50,[8],13.6 µM (active)
same,AC50,[10],9.65 µM (active)
Clc1cccc(Cl)c1,outcome,[10],inactive
CCOCn1c(-c2ccc(Cl)cc2)c(C#N)c(Br)c1C(F)(F)F,AC50,[4],3.01 µM (active)
same,AC50,[5],6.04 µM (active)
same,AC50,[6],4.74 µM (active)
CNC(=O)CSP(=O)(OC)OC,outcome,[4],inactive
same,outcome,[5],inactive
same,outcome,[6],inactive
FC(F)OCC(F)(F)C(F)(F)F,outcome,[4],inactive
same,outcome,[5],inactive
same,outcome,[6],inactive
O=S(=O)(F)C(F)(F)C(F)(F)C(F)(F)C(F)(F)F,outcome,[4],inactive
same,outcome,[5],inactive
same,outcome,[6],inactive
C=CCOC(F)(C(F)(F)F)C(F)(F)F,outcome,[4],inactive
same,outcome,[5],inactive
same,outcome,[6],inactive
O=S1(=O)OC(c2cc(Br)c(O)c(Br)c2)(c2cc(Br)c(O)c(Br)c2)c2ccccc21,AC50,[8],160 µM (active)
same,outcome,[10],inactive
CC(F)(F)CC(F)(F)F,outcome,[4],inactive
same,outcome,[5],inactive
O=c1[nH]c(=O)n(Cl)c(=O)n1Cl,outcome,[8],inactive
Cc1cc(Cl)ccc1OCCCC(=O)O,outcome,[8],inactive
same,outcome,[10],inactive
Nc1ncn[nH]1,outcome,[8],inactive
